Here are results for 61 molecules from PubChem BioAssay AID1159607 (Small Molecule Screening Facility, UW Madison, 2016).

Values joined by “and” are separate entries in the source; they are usually repeats but may differ in a detail not shown here. Equal values may be shown once. Among all 70,000 compounds or so, about 400 (0.57%) were called active. This is one part of a sample in which actives are shown more often than they occur. Rule as the data show it: active = FP signal below about 40; inactive = the rest.

The assay deals with RMI core complex (RMI1/RMI2) binding to FANCM MM2 peptide, human. Put plainly: disruptors of RMI1/RMI2 association with MM2 peptide – biochemical, fluorescence polarization, human, primary screen (AID 1159607). The following applies: RMI core complex with F-MM2 peptide, at 33 µM, stronger effect = lower value. For orientation: In fluorescence polarisation assays a small probe gives low polarisation when free and higher when bound to something large.
With `O=C(Cn1nc(-c2ccc(F)cc2)c2sc(N3CCCC3)nc2c1=O)Nc1ccc(F)cc1F`, the FP signal (polarization) is 92 (inactive). Next, `Cc1ccc(S(=O)(=O)Nc2ccc3c(c2)C(=O)NCCO3)c(C)c1`: 64 (inactive); `C=Cc1cc2ccc(C)cc2nc1Cl`: 58 (inactive); `Cc1cc(NC(=O)/C=C/c2ccccc2)n(C(C)C)n1`: 67 (inactive). As for `Cc1ccc2c(c1)nnc1nnc(SCC(=O)O)n12`, the figure is 2 (active); as for `CCOc1ccccc1C(=O)NCC(=O)N1CCOC(c2ccccc2)C1` (stereo unspecified), 73 (inactive). As for `CCCOc1ccc(Cn2c3ccccc3c3nc4ccccc4nc32)cc1`, the figure is 60 (inactive); as for `CCn1nc(C(=O)Nc2cc(C)nn2-c2nc3ccc(OC)cc3s2)cc1C`, 71 (inactive); as for `O=S(=O)(c1cccnc1)N1CCN(c2ccc(-c3cccs3)nn2)CC1`, 69 (inactive).

With `COc1ccccc1/C=C/C(=O)NC(=S)N1CCCC1`, the FP signal (polarization) is 59 (inactive). As for `COc1ccc(CCNC(=O)c2cccc(NS(=O)(=O)c3cccc(F)c3)c2)cc1OC`, the FP signal (polarization) was 72 (inactive).

In the case of `CC(C)c1c(O)ccc2c1CCC1[C@@](C)(CO)CCC[C@]21C` (stereo partly specified), the FP signal (polarization) is 58 (inactive). With `O=C(Cc1csc(Nc2ccccc2)n1)NCc1ccccc1Cl`, the FP signal (polarization) is 63 (inactive). As for `Cc1nc2sc(C)c(C)n2c(=O)c1NC(=O)c1c(F)cccc1Cl`, the figure is 66 (inactive); as for `Nc1c(C(=O)c2ccc(Cl)cc2)sc2nc(-c3cccs3)cc(C(F)(F)F)c12`, 19 (inactive); as for `Cc1ccc(-c2nc(N3CCOCC3)sc2-c2ccc([N+](=O)[O-])cc2)cc1`, 74 (inactive). As for `CCCCOc1ccccc1-c1cc2c(SCC(=O)Nc3ccc(NC(C)=O)cc3)nccn2n1`, the figure is 70 (inactive). `COc1ccc(OC)c(-c2cc3ccc(O)c(CN4CCN(C)CC4)c3oc2=O)c1`: the FP signal (polarization) was 37 (active). Next, `COc1ccc(-c2nc(NC(=O)c3cccc(NS(=O)(=O)c4ccccc4)c3)sc2C)cc1`: 52 (inactive); `Cc1cc(C)c2nc(N(CCn3cccn3)C(=O)c3cc4ccccc4o3)sc2c1`: 66 (inactive); `CCCc1cc(=O)[nH]c2nnc(SCC(=O)Nc3nc4ccc(C)cc4s3)n12`: 47 (inactive). As for `C=CCN(CC=C)S(=O)(=O)c1ccc(C(=O)Nc2nc(-c3ccc4ccccc4c3)cs2)cc1`, the figure is 86 (inactive); as for `CCCC(=O)Nc1cc(-c2cn3nc(OC)ccc3n2)ccc1OC`, 70 (inactive). On to `Cc1nnc(SCc2ccccc2[N+](=O)[O-])s1`, for which the FP signal (polarization) is 61 (inactive). As for `CCOc1ccc(-c2noc(-c3cc(-c4cc(C)ccc4C)n[nH]3)n2)cc1OC`, the figure is 95 (inactive); as for `N#CC(c1ccccc1)N1CCSCC1` (stereo unspecified), 56 (inactive); as for `COc1ccc(-c2nnc(NC(=O)CSc3ccc(Cl)cc3)s2)cc1`, 67 (inactive). As for `Nc1ccc2c(c1)N(C(=O)c1ccccc1)CCC2`, the FP signal (polarization) was 68 (inactive).

Consider `CCOc1ccc(NC(=O)CC(NCCc2ccc(OC)cc2)C(=O)O)c([N+](=O)[O-])c1` (stereo unspecified), for which the FP signal (polarization) was 51 (inactive).

For the molecule `O=S(=O)(NCC(c1ccsc1)N1CCOCC1)c1ccc(F)cc1F` (stereo unspecified), the FP signal (polarization) is 65 (inactive). As for `O=C1CCc2cc(S(=O)(=O)NCc3ccco3)cc3c2N1CCC3`, the figure is 54 (inactive).

`CCSc1cccc(C(=O)Nc2ccc3nc(C)sc3c2)c1`: the FP signal (polarization) was 80 (inactive). Consider `COc1cccn(Cc2n[nH]c(=S)n2C)c1=O`, for which the FP signal (polarization) is 59 (inactive). As for `Nc1cc(=O)[nH]c(SCC(=O)Nc2ccc(S(N)(=O)=O)cc2)n1`, the FP signal (polarization) is 61 (inactive). For the molecule `Cn1nc(-c2cccc(NC(=O)c3ccccc3C(F)(F)F)c2)ccc1=O`, the FP signal (polarization) is 56 (inactive). As for `Nc1cc(-c2ccccc2)no1`, the FP signal (polarization) was 63 (inactive). Next, `COc1ccc(CC(=O)Nc2ccc(SCC(=O)N3CCCC3)nn2)cc1OC`: 61 (inactive); `COc1ccc(OC)c(Nc2nc(CC(=O)Nc3nc4ccccc4s3)cs2)c1`: 66 (inactive).

For `COc1ccc(Cl)c2sc(NC(=O)C3CCCN(S(C)(=O)=O)C3)nc12` (stereo unspecified), the FP signal (polarization) was 63 (inactive). As for `CCOC(=O)N1CCc2c(sc(NC(=O)c3ccccc3I)c2C#N)C1`, the FP signal (polarization) is 63 (inactive). Next, `COc1ccc(N)cc1N1CCCCC1=O`: 62 (inactive). Next, `Cc1ccc2nc(NC(=O)CSc3nnc4ccc(-c5ccccn5)nn34)sc2c1`: 69 (inactive). Next, `Clc1ccc(-c2csc(-c3ccncc3)n2)cc1`: 51 (inactive); `Cc1nc2c(=S)[nH]nc(-c3ccccc3)c2s1`: 68 (inactive).

As for `CS(=O)(=O)NCC(c1ccco1)N1CCOCC1` (stereo unspecified), the FP signal (polarization) is 57 (inactive).

`C(=N/NC1=NCCN1Cc1ccccc1)/c1ccc2c(c1)OCO2`: the FP signal (polarization) is 51 (inactive) and 48 (inactive). Turning to `CC(C)CCN1C(=O)C(C)(C)COc2ccc(NC(=O)Cc3ccc(F)cc3)cc21`, the FP signal (polarization) is 77 (inactive). Turning to `O=C(COc1ccc(Cl)cc1Cl)Nc1nnc(SCC(=O)Nc2nnc(-c3cccc([N+](=O)[O-])c3)s2)s1`, the FP signal (polarization) is 16 (active).

Take `COc1ccc(-c2cc(=O)n(CC(=O)N3CCN(c4ccccc4OC)CC3)cn2)cc1`: the FP signal (polarization) is 65 (inactive). In the case of `COc1ccccc1CCNC(=O)C(=O)NC1CCCCCC1`, the FP signal (polarization) is 51 (inactive). Next, `COc1ccc(S(=O)(=O)NNC(=O)CSCc2nc(-c3ccc(Cl)cc3)cs2)cc1`: 78 (inactive) and 65 (inactive); `O=C(CCCSc1ccc(NC(=O)C2CC2)nn1)NCc1ccccn1`: 67 (inactive). Next, `CCOC(=O)Cn1c(=NC(=O)c2ccnn2C)sc2cc(C(C)C)ccc21`: 69 (inactive); `C=CCn1c(SCC(=O)c2ccc3c(c2)OCO3)nc2scc(-c3ccco3)c2c1=O`: 120 (inactive). Turning to `CCN1CCOc2ccc(NC(=O)c3cc4ccccc4oc3=O)cc2C1=O`, the FP signal (polarization) was 62 (inactive). As for `COc1cn(CC(=O)Nc2cccc(F)c2)c(CN2CCN(c3ccccc3)CC2)cc1=O`, the figure is 54 (inactive); as for `O=C(CC1CCCCN1S(=O)(=O)c1ccc(F)cc1)NCc1ccc2c(c1)OCO2` (stereo unspecified), 68 (inactive); as for `CN(C)c1ccc(C=NS(=O)(=O)c2cccs2)cc1`, 57 (inactive). As for `CCOC(=O)N1CCc2c(sc(NC(=O)CSc3ccccc3)c2C(N)=O)C1`, the figure is 67 (inactive); as for `CC(C)(C)c1cc(NC(=O)CSc2nnc3ccccn23)cc(C(C)(C)C)c1`, 59 (inactive); as for `CSc1cccc(NC(=O)C(=O)NCCN2CCN(c3ccccc3F)CC2)c1`, 87 (inactive).
